Laboratory results: PubChem BioAssay AID588405 (Sanford-Burnham Center for Chemical Genomics, 2011)
Hit rate of the full screen: of about 360,000 compounds, about 6,200 (1.7%) were called active.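 How the source made its calls: active means inhibition of at least 50% at 20 µM; inactive means the rest.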 For the sample, actives were picked, then their nearest neighbours and some compounds at random.

Assay: inhibition of PEG-3 promoter activity – cell-based, HeLa, luciferase luminescence, primary screen (AID 588405)
Settings: HeLa PEG-Prom luciferase reporter, overnight, at 20 µM, stronger effect = higher value

inhibition, inactive:
O=C(Nc1ccc(OCCO)cc1)c1csc([C@H]2C[C@H](O)[C@@H](CO)O2)n1 14.9%, CS(=O)(=O)N1CCCCC1c1cc(C(=O)NCc2ccccc2)no1 (configuration not stated) -14.8%, O=C(COc1ccc2ccccc2c1)N1CCN(C(=O)c2cccs2)CC1 3.04%, Cc1ccc(Cn2c(C)c(C(=O)NCc3ccccc3C(F)(F)F)sc2=O)cc1 18.5%, O=C(c1ccc(F)cc1)c1c[nH]c(C(=O)NCc2cccnc2)c1 18%, CSc1ccccc1NC(=O)COC(=O)CCCOc1ccc(C)cc1 8.63%, CC1(C(=O)NS(=O)(=O)C2CC2)CCCN(C(=O)CSc2ccccc2)C1 (configuration not stated) 8.07%, Cc1ccc(C(=O)N2CCN(S(=O)(=O)N3CCOCC3)CC2)cc1 5.77%, Cc1cc(C)cc(C(=O)NCCN2CCOCC2)c1 3.53%, COc1ccc2sc(-c3ccccc3OC)c(-c3ccc(OCCN4CCCC4)cc3)c2c1 34.9%, CN(C)S(=O)(=O)N1CCN(c2ccc([N+](=O)[O-])cc2)CC1 14.5%, CC1(C(=O)Nc2cccc3c2CCCC3)CCN1C(=O)CCc1ccc(Cl)cc1Cl (configuration not stated) 36.2%, CC(C)c1cc(C(=O)NC2CCCCCC2)c2ccccc2n1 -6.57%, O=C(Nc1cccc(Cc2ccccc2)c1)Nc1ccc2nc([C@@H]3O[C@H](CO)[C@@H](O)[C@H](O)[C@H]3O)[nH]c2c1 -16.1%, O=C(/C=C/c1ccc(Cl)cc1)Nc1ccc(Br)cn1 -33.7%, CN1OC[C@@H]2CN(S(=O)(=O)c3cccc4ccccc34)[C@H](c3ccc(N4CCCCC4)cc3)C[C@@H]21 -9.16%, COc1ccccc1OCC(=O)OCn1c(SC)nnc(C)c1=O 14.2%, CCCCn1nnnc1C(c1cccc(OC)c1OC)N1CCN(C/C=C/c2ccccc2)CC1 (configuration not stated) -3.54%, COc1cc(F)ccc1-c1cc(C(=O)NCC2CCCCC2)[nH]n1 -33.4%, O=C(O)C(=Cc1ccc([N+](=O)[O-])cc1)CCc1ccccc1 -9.17%, O=C(NCCO)c1cccc(-c2cccc3nccn23)c1 -16.2%, CCCCN1CC(N2CCN(Cc3cccc(C)c3)CC2)CS1(=O)=O (configuration not stated) -1.8%, CC(=O)Nc1cc(-c2ccccc2F)cn2c(-c3cccc(C(F)(F)F)c3)cnc12 25%, O=C(CC[C@H]1O[C@@H](n2ccc(=O)[nH]c2=O)[C@H](O)[C@@H]1O)N[C@H](Cc1ccccc1)C(=O)NCCCN1CCCC1=O -0.27%, COc1ccc(CN(C(=O)CSc2nnc(-c3ccc(OC)c(OC)c3)o2)c2ccc(F)cc2)cc1 30.6%, CCc1nc2c(OCCOc3ccccc3)cccn2c1N(C=O)Cc1ccc(OC)cc1 6.15%, CC(C)Cc1ccc(-c2cc3nc(NCc4cccc(Cl)c4)ccn3n2)cc1 -178%, CCOc1ccc(Cl)cc1-c1cc(C(=O)NCc2cccs2)[nH]n1 -9.07%, O=c1[nH]c2ccc(S(=O)(=O)N3CCCC3)cc2[nH]1 3.24%, CC(=O)Nc1cncc(-c2ccccc2CO)n1 7.63%, CCc1nc2ccc(C(=O)NC3CCN(Cc4ccccc4)CC3)cn2c1N(CC)CCOC 4.85%, COc1cc(Cn2c3ccc(NC(=O)CC(C)c4ccccc4)cc3c(=O)n2C)ccc1F (configuration not stated) 12.9%, CC1(C)C2CCC1(C)C(OC(=O)c1ccc(O)cc1)C2 (configuration not stated) -14.1%, NCCCC[C@@H]1NC(=O)[C@H](CCC(=O)O)NC(=O)c2cc([N+](=O)[O-])cc(I)c2NCC[C@@H](C(N)=O)NC1=O 4.12%, COCC(C)n1c(C)cc(C(=O)COc2ccc(C)nc2[N+](=O)[O-])c1C (configuration not stated) 43.5%, COCCn1c(=S)[nH]c2cc(C(=O)NCCc3ccc(OC)c(OC)c3)ccc2c1=O 17.6%, O=C(CN1C(=O)NC2(CCOc3ccccc32)C1=O)NCc1ccc(F)cc1 (configuration not stated) 20.2%, C#CCOc1ccc(/C=C2/C(=O)ON=C2C)cc1OCC 27.9%, CC(C)CNC(=O)C(=O)NCC(c1ccc2c(c1)OCO2)N1CCOCC1 (configuration not stated) -15.4%, COc1ccc(-c2coc3c(C(=O)NC(C)C)cccc23)c(C)c1 10.8%, CC(C)[C@H](NC(=O)N1CC(=O)Nc2ccccc21)C(=O)N[C@@H](Cc1c[nH]c2ccccc12)C(=O)O 14.7%, Cc1cccc(CN2CCN(C3CN(Cc4ccccc4)S(=O)(=O)C3)CC2)c1 (configuration not stated) 24.2%, CCc1nc2ccc(C(=O)NCc3ccc(OC)cc3)cn2c1N(CC)Cc1cccc(Br)c1 19.4%, COc1ccc(-c2ccc(C(=O)NC(C)C)c3occc23)c(C)c1 -11.5%, COc1ccc(-c2[nH][nH]c(=O)c2NC(=O)c2ccc([N+](=O)[O-])cc2)cc1 9.48%, CCCC(O)(c1ccc(OC)cc1)C(CN(C)C)c1ccccc1 (configuration not stated) 7.67%, COc1ccc(C2CC(c3ccccc3)=NN2C(=O)CSc2nccc(=O)[nH]2)cc1 (configuration not stated) -109%, Nc1nc2c(ncn2[C@@H]2O[C@H](CNCc3ccc(OCCCN4CCOCC4)cc3)[C@@H](O)[C@H]2O)c(=O)[nH]1 -2.38%, COc1ccccc1-c1nn(Cc2ccccc2)cc1C(=O)N1CCN(c2ncccn2)CC1 33.2%, Cc1cc(Br)ccc1NC(=O)c1sc2ncn(CC(=O)N3CCN(c4ccccn4)CC3)c(=O)c2c1C 1.76%, Cc1ccc2nc(-c3ccco3)c(Cc3cccc(Cl)c3)n2c1 -203%, Cc1cccc(-c2cnc(C(O)c3ccc4ccccc4c3)[nH]2)c1 (configuration not stated) 5.95%, Cc1ccc(NC(=O)[C@H](Cc2ccccc2)NC(=O)CC[C@H]2O[C@@H](n3ccc(=O)[nH]c3=O)[C@H](O)[C@@H]2O)cc1C 4.14%, Cc1ccc(Sc2ccc(NC(=O)c3ccc(F)cc3)cc2C#N)cc1 -1.6%, CC(=O)c1nn(-c2ccccc2)c(=Nc2ccccc2)cc1C 1.9%, Cc1ccc(S(=O)(=O)NCC(=O)NNC(=O)c2ccc(Br)cc2)cc1C 4.68%, CC1(c2ccccc2)CC(C)(C)N(C(=O)c2cc([N+](=O)[O-])cc([N+](=O)[O-])c2)c2ccccc21 (configuration not stated) 16.3%, O=C(Nc1ccc(N2CCOCC2)cc1)c1cccc2c(-c3ccc(F)c(F)c3)coc12 -8.12%, CCOC(=O)c1[nH]c2ccccc2c1N=C(C)N(CC)CC 12.3%, CCOC(=O)C1=CC[C@@H](c2ccncc2)N(S(=O)(=O)c2ccc(C)cc2)C1 27.8%, CC(C)OCCCNC(=O)CN1C(=O)/C(=C/c2ccccc2F)Oc2ccccc21 4.52%, CCN(CCN(C)C)C(=O)c1ccc2nc(C)c(N(C)C(=O)CCc3ccccc3)n2c1 -8.8%, CCCN1CCN(C(=O)Cn2ncc3ccccc32)CC1 6.83%, C=CC[C@@H](CC(=O)N[C@@H](CO)Cc1ccccc1)C(=O)NCCOC(=O)[C@@H](CC=C)CC(=O)OC(C)(C)C 4.88%, Cc1cccc(NC(=O)CSC(N)=O)c1C 1.28%, CCc1cccc(C)c1NC(=S)N(CCCN1CCN(C)CC1)Cc1cccs1 12%, Cc1cc(C)c2c(Cn3ccnc3)cc(=O)oc2c1 18.3%, CC(C)Nc1ncnc2c1ncn2[C@H]1CN(Cc2ccncc2)C[C@@H](CO)O1 -7.45%

inhibition, active:
c1ccc(C(=NNc2nc3ccccc3s2)c2ccccn2)cc1 60.3%, O=C(Nc1ccccc1Cl)/C(Cl)=C(\Cl)S(=O)c1ccccc1 (configuration not stated) 108%, Cc1cccc2sc(N(CCCN(C)C)C(=O)CCS(=O)(=O)c3ccccc3)nc12 100%, CN1CCN(CCCNC(=O)c2ccc(/C=C3\Oc4ccccc4N(Cc4ccc(Cl)cc4)C3=O)cc2)CC1 109%, CCN1CCCC1CNC(=O)c1ccc2c(c1)NC(=O)/C(=C\c1ccccc1F)S2 (configuration not stated) 56.9%, COc1cc([N+](=O)[O-])ccc1NC(=O)COC(=O)CCOc1ccc(C)cc1 51.2%, CC(C)C[C@H]1CNC(=S)N1C[C@H]1CCCN1C[C@H](Cc1ccc(O)cc1)N1C[C@H](Cc2ccc(O)cc2)N(CC2CCCCC2)C1=S 99.5%, CCOC(=O)Nc1ccc2c(c1)N(C(=O)CCCl)c1ccccc1[S@]2=O 84.1%, CSc1ncnc2c1ncn2CC(=O)C1CCC2C3CCC4=CC(=O)CCC4(C)C3CCC12C (configuration not stated) 105%, CCc1ccc(CNC(=O)C2CCN(c3nnc(C)c4c(C)n(-c5ccc(C)cc5)nc34)CC2)cc1 99.3%, COc1ccc(C(=O)/C=C/Nc2ccccn2)cc1 63%, COc1ccc(Nc2ncnc3ccc(Br)cc23)c(OC)c1 88.1%, COc1ccc(CC(=O)Nc2ccc(-c3nnc(-c4ccc(C)cc4)o3)cc2)cc1 51.2%, COc1ccc(OC)c(Cc2cnc3nc(N)nc(N)c3c2C)c1 54.3%, Cc1c(Cl)c([N+](=O)[O-])nn1Cc1ccc(C(=O)N/N=C\c2cc(Cl)ccc2O)o1 61.5%, COc1ccc(Nc2nc(-c3cccnc3)nc3ccccc23)cn1 53.5%, CC(=O)Nc1ccc(NC(=O)C(C)OC(=O)c2ccccc2C(=O)c2ccc(Cl)c([N+](=O)[O-])c2)cc1 (configuration not stated) 93.7%, O=C(/C(=C/c1cccc(Cl)c1)c1nc2ccccc2[nH]1)c1ccccc1 109%, CCOC(=O)c1ccc(NC(=O)CNC(=O)c2ccco2)cc1 102%
